# Measurements published in the supplement of paper PMC11417369.
# Whole data set: some 25,000 sequences, median “ln(normalized median fluorescence intensity)” near 7.1, cut for the highest 2% near 10. Shown is part of a subset that was picked to be rich in the highest values.
# Tested on: PfSIP2 AP2 domain 1 (GST-tagged)
# Experiment: gcPBM binding intensity (ln(normalized median fluorescence intensity)); higher = stronger DNA binding
# In short: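 The highest Masliner-normalised natural-log median intensity across replicate spots of either probe orientation is reported as binding intensity. GST-tagged P. falciparum DNA-binding domains expressed in E. coli were applied for 1 h to an Agilent 4 × 180k array of primer-extended double-stranded 36-bp intergenic genomic probes plus negative controls, and bound protein was detected with Alexa488 anti-GST antibody and scanned at 488 nm.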
row,Sequence,gcPBM binding intensity (ln)
1,TTCTATTTGTAAAATTGTACAAAATAAATAACAAAA [XGTACX_site1007],7.04
2,GAATAATATGGACATACACACATATACATACCTATA [CACACA_site7075],7.25
3,TATTTATGCACGCGTGCACACACATATGAAAAAAGG [CACACA_site9090],10.4
4,TTTATTTATGTGTGGGTGCATATACGTATGATGTAT,10.6
5,TTTTTTACTTTTGAGACATTTCATATTTTTATTCAC [GTGCAC_negctrl_site730],6.91
6,ATATATATATATTTCGTGCACTGATAATATTATTTT,10.2
7,TTCTTTTTTTTTAAAACAAACAAACAAACAAACAAA [CACACA_negctrl_site832],7.06
8,ATACATATAGGATGCACACATAATTCAAATACAATA [CACACA_site651],7.73
9,TTATATGGCTCCATTTGTACGCATCCATGTTTTTAT [XGTACX_site6590],6.99
10,ATAAAAAACTCAGAGCGTACATAATTTTTTCTATTT [XGTACX_site2803],7.24
11,ATATCATCTTCTCTATCATTTTTTTTTTTTTTTTTT [CACACA_negctrl_site1220],7.69
12,TTTTATAAATACACACGTACGTGTGCATAACGTTTT [XGTACX_site3199],7.21
13,AAACATAAATTTTATTGTACATTATATAGAATTTTC [XGTACX_site576],6.81
14,ATATATTATATTATATGTACTTAAAAAAGTGCAAAG [XGTACX_site318],8.67
15,TATAAACATAAAACCAGTACATATATATTTTTCTTC [XGTACX_site212],6.84
16,ATATATTTATTAAGGTGTACAAAAATTATGTTGCAT [XGTACX_site7546],7.16
17,TAATACCATTGTCATGCATGCACATTATTACTCTAA [TGCATGCA_site160],7.38
18,ATTTATATGCACCATTGTACGTTTTATAAAGTTTGG [XGTACX_site3755],10.7
19,AAGCGAATCTATATCACACACAAAAAAATCAGACTA [CACACA_site7072],6.94
20,AAAAAAAAAAAAAAAAAAAAAAAAATATATAATTTA [CACACA_negctrl_site583],8.71

row,Sequence,gcPBM binding intensity (ln)
1,AAAATTAAAAATAACACACACATATATATATTTATA [CACACA_site2776],6.9
2,TTTTTTTTTTTCTTTGCACACAGATAACTTGAAATT [CACACA_site2184],7.2
3,TTATATAATCCTTTCAAACACACAAAATATAATTAA [CACACA_site1830],6.91
4,TTATATGCATAAAAAGGTACACATATATAAATAAAT [XGTACX_site6894],7.12
5,TTTATGCACGCGTGCACACACATATGAAAAAAGGTA [CACACA_site3315],10.4
6,ATATATATATAATAAGTGCAAAAAAAAGAAAAAAAT,8.48
7,AAAATGAACAGACACACACACATATTTATATTTATA [CACACA_site7182],6.96
8,TATATATTAATCAAAGTGCAATAATAAAATAAAAGT [GTGCAC_site9490],8.38
9,ATATATATTATGTGTGTGCACTTTTGTTATTATTAT,10.4
10,ATACATTCAAAATATACACACATATATATATAATAT [CACACA_site950],7.13
11,ACATTCAATCTACTGTGTACATATTAAACTTTGAAA [XGTACX_site2913],7.49
12,AACTGTACAATTTTTGTGCACAATAATTATTAATAT [GTGCAC_site9462],8.74
13,AAATAAAAAAAGAAACGTACATATATTGGTTTCGTC [XGTACX_site3510],6.96
14,TTTATATTTAAATATATATGAGAAAACACAAAATAT [TGCATGCA_negctrl_site211],7.34
15,TAAATAGGAAAACCTATACACACTTTAAAAAAAATA [CACACA_site1621],6.75
16,TATATTTGAAATATATGTACTTATAATACAGTTTAA [XGTACX_site8039],6.94
17,GAAAGGACAAGAATAGTGCACATGCAATGTTATTTT [GTGCAC_site9985],9.8
18,AAATTATGCATCGAGGTGCGTCTTAAAATATAGTGG,10.3
19,ATTAACTATCATAACACACACAGTAGACATATTTTT [CACACA_site1822],7.04
20,AAAAACAAACTGTGCATGCACCAAAAAAAAAAAAAA,10.4

row,Sequence,gcPBM binding intensity (ln)
1,TTATTTTATTTAGGGTGTACCCAATTTTTCCATATG [XGTACX_site4957],6.78
2,TAAATTGGTGCAAAGTGTACATATATATCTTTCCTA [XGTACX_site5458],11.4
3,TCAAATATTCATAAATGTACATTTATTTTTCTCCTT [XGTACX_site5827],6.74
4,ATATATATTTTAATAACACACATATATTATATTATA [CACACA_site4387],7.06
5,AAAAGAAAATTAAATTAACACACATAAATATATATA [CACACA_site8482],7.27
6,ACCTACACAAGCATTAAACACACAAAAGGGATACTT [CACACA_site8273],7.18
7,ATATAATATTAGTGCACACACAAAAATGTACTAAAC [CACACA_site632],10.9
8,TCATAAATATAAAGTGTGCACTTGAATAATATGTAT,9.52
9,TCAAAAGAATAATTGGTGCAAATTATATAATATAAT [GTGCAC_site9804],10.2
10,TTTATATTTTTTTTTGCACACTTTAAAAAAATATAT [CACACA_site1146],7.4
11,ATTATTTGTAATATAACACACACAAAAAAAGACTCG [CACACA_site8487],7.1
12,GTATATAAATATATATATATATATATATCTATATTT [CACACA_negctrl_site871],7.42
13,TTATAATATGGATACACACACATATATAAATATATA [CACACA_site5314],6.98
14,TTAAATACTAAAAAGTGTACACATACATAAAAAATT [XGTACX_site6261],7.32
15,TTTTTTAAATATATGGTGCATAGAAAGATATTATAC [GTGCAC_site9984],10
16,CCCCCCCACGAACACACACACATACATACCACATAT [CACACA_site7149],9.05
17,CCATGTCACAATTTTTCACACACAAAATTTATATAC [CACACA_site8628],7.39
18,TACAAATATATATGCACACACATATACATACAGATA [CACACA_site5238],7.27
19,AAAAAAAAAAACAATACATGCATAATATTAATAAAA [TGCATGCA_site913],6.96
